The record followed here is PMC5540273 (PLoS ONE, 2017).

Holding throughout (conditions): concentration: 1 μM, replicates: in singlicate; n = 1
The subject of assay [1] is T1, RSK1(Kin.Dom.1-N-terminal).
T1 construct: gene RPS6KA1

Assay [2] has as its system T2, RSK1(Kin.Dom.2-C-terminal).
T2 construct: gene RPS6KA1

Assay [3] has as its system T3, RSK2(Kin.Dom.1-N-terminal).
T3 construct: gene RPS6KA3

Assay [4] relates to T4, RSK2(Kin.Dom.2-C-terminal).
T4 construct: gene RPS6KA3

Assay [5] relates to T5, RSK3(Kin.Dom.1-N-terminal).
T5 construct: gene RPS6KA2

In assay [6] the test system is T6, RSK3(Kin.Dom.2-C-terminal).
T6 construct: gene RPS6KA2

For assay [7], the system named is T7, RSK4(Kin.Dom.1-N-terminal).
T7 construct: gene RPS6KA6

Assay [8] has as its system T8, RSK4(Kin.Dom.2-C-terminal).
T8 construct: gene RPS6KA6

The next assay has as its system S6K1.
The next assay has as its system SBK1.
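Further: KINOMEscan kinase panel screen.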

With `Cc1nnc(-c2ccc3ncn(-c4ccc(S(C)=O)cc4)c3c2)o1` (centres unmarked), the “%Inh” value in [1] came to 19%; in assay [2], 21%; in assay [3], 4%; in [4], 0%; in assay [5] it was 0%; in [6], 18%. In addition, the “%Inh” value is on record as 0% in [7], 32% in assay [8], 0% in the assay with S6K1 and 0% in the assay on SBK1.
With `Nc1ncnc2c1ncn2-c1cccc2ccccc12` [SKF-97184], the “%Inh” value in assay [1] came out at 16%; in assay [2], 16%; in assay [3] it was 38%; in assay [4] it was 0%; in assay [5], 0%; in [6], 36%. For the same compound, the “%Inh” value in assay [7] came to 11%; in [8] it was 0%; in the assay with S6K1 it was 15%; with SBK1 it was 28%.
For `COC(=O)c1c(-c2ccccc2)c2cc(Br)ccc2c(=O)n1Cc1ccc(NC(=O)CCC(=O)O)cc1`, the “%Inh” value in assay [1] worked out at 0%; in [2] it was 5%; in [3], 0%; in assay [4], 29%; in assay [5] it was 16%; in assay [6], 15%. Further, the “%Inh” value is 0% in [7], 26% in assay [8], 0% in the assay with S6K1 and 1% in the assay on SBK1.
Regarding `COc1cc2ncn(-c3cc(OCc4ccc(S(C)(=O)=O)cc4)c(C(N)=O)s3)c2cc1OC` [GW869979], the “%Inh” value in assay [1] was 1%; in [2], 0%; in assay [3] it was 26%; in assay [4], 0%; in assay [5], 0%; in assay [6], 7%. Moreover, the “%Inh” value in assay [7] turned out to be 27%; in [8] it was 6%; in the assay with S6K1 it was 19%; with SBK1 it was 37%.
On to `CCC(=O)c1c(-c2ccccc2)c2cc(Cl)ccc2c(=O)n1Cc1cc(S(C)(=O)=O)n(CC(N)=O)n1`, for which the “%Inh” value in assay [1] is recorded as 0%; in [2], 0%; in assay [3], 0%; in assay [4], 0%; in assay [5] it was 1%; in assay [6], 6%. For the same compound, the “%Inh” value was found to be 0% in assay [7], 5% in [8], 0% with S6K1 and 0% in the assay on SBK1.
Consider `Cc1ccccc1COc1cc(-n2cnc3cc(Cl)ccc32)sc1C(N)=O` [GW813349], for which the “%Inh” value in assay [1] is given as 16%; in assay [2], 0%; in assay [3], 2%; in [4] it was 49%; in assay [5] it was 5%; in assay [6] it was 0%. Moreover, the “%Inh” value in assay [7] was 0%; in [8], 42%; in the assay with S6K1 it was 8%; in the assay on SBK1 it was 0%.
Turning to `CCn1c(-c2ccoc2)nc2cnccc21` [SB-733887], the “%Inh” value in assay [1] was 9%; in assay [2], 4%; in assay [3], 0%; in assay [4] it was 0%; in [5], 0%; in assay [6], 0%. The “%Inh” value is listed as 0% in assay [7], 0% in assay [8], 18% in the assay on S6K1 and 0% in the assay on SBK1.
With `COc1cc2nccc(Nc3cccc(Oc4ccccc4)c3)c2cc1OC.Cl` [GW284543], the “%Inh” value in assay [1] was 0%; in assay [2], 0%; in assay [3], 0%; in [4], 0%; in assay [5], 10%; in assay [6], 0%. The “%Inh” value in assay [7] is on record as 0%; in assay [8], 0%; in the assay on S6K1 it was 0%; with SBK1, 16%.
For `Cc1nn2c(=O)cc(N3CCOCC3)nc2n1Cc1cccc(Cl)c1Cl` [GSK2342769], the “%Inh” value in [1] was 0%; in [2] it was 0%; in assay [3], 9%; in assay [4], 3%; in assay [5] it was 25%; in assay [6], 0%. In addition, the “%Inh” value in assay [7] turned out to be 5%; in [8], 0%; in the assay on S6K1 it was 1%; in the assay with SBK1, 14%.
As to `Cc1nc(N(C)[C@H]2CN(C(=O)CC#N)CC[C@H]2C)c2cc[nH]c2n1`, the “%Inh” value was found to be 12% in [1]; 0% in [2]; 0% in assay [3]; 0% in assay [4]; 12% in assay [5]; 12% in assay [6]. Besides, the “%Inh” value in assay [7] stood at 4%; in [8], 4%; with S6K1 it was 0%; in the assay on SBK1, 0%.
For the compound `COc1ccc(-c2coc3ccc(-c4nnc(SCc5cccc(C#N)c5)o4)cc23)cc1`, the “%Inh” value is 16% in [1]; 24% in [2]; 9% in [3]; 0% in assay [4]; 16% in [5]; 18% in assay [6]. Besides, the “%Inh” value was 26% in assay [7], 24% in [8], 2% with S6K1 and 0% in the assay with SBK1.
Take `CC(C)(C)c1ccc(C(=O)Nc2cn3cc(-c4ccccc4)ccc3n2)cc1`: the “%Inh” value was found to be 0% in assay [1]; 0% in assay [2]; 3% in assay [3]; 0% in assay [4]; 24% in assay [5]; 100% in [6]. Further, the “%Inh” value (in [7]; in [8]; in the assay with S6K1; in the assay on SBK1) was 0% each time.
Turning to `Nc1n[nH]c2nnc(-c3ccccc3)c(-c3ccccc3)c12` [GW554060], the “%Inh” value in assay [1] came to 0%; in [2] it was 1%; in assay [3], 4%; in assay [4], 29%; in assay [5] it was 4%; in [6] it was 0%. For the same compound, the “%Inh” value in assay [7] is on record as 10%; in [8], 8%; with S6K1, 0%; in the assay on SBK1 it was 13%.
Turning to `OCCCNc1nccc(-c2c(-c3cccc(C(F)(F)F)c3)nn3cc(C(F)(F)F)ccc23)n1` [GW630813], the “%Inh” value in [1] was 0%; in assay [2] it was 32%; in assay [3] it was 0%; in assay [4], 5%; in assay [5], 0%; in [6], 0%. Further, the “%Inh” value worked out at 0% in assay [7], 89% in [8], 1% with S6K1 and 0% in the assay on SBK1.
For `CCC(=O)c1c(-c2ccccc2)c2cc(Cl)ccc2c(=O)n1Cc1cc(S(C)(=O)=O)n(CCC(C)(C)O)n1`, the “%Inh” value in assay [1] was found to be 0%; in [2] it was 0%; in assay [3], 9%; in assay [4], 0%; in assay [5], 11%; in [6], 5%. Moreover, the “%Inh” value is 39% in assay [7], 23% in [8], 0% in the assay with S6K1 and 0% in the assay on SBK1.
`Cn1c(=O)c(F)c(Nc2ccc(I)cc2F)c2c(=O)n(OC[C@H](O)CO)cnc21`: the “%Inh” value in [1] is given as 18%; in assay [2], 12%; in assay [3], 39%; in [4], 38%; in assay [5] it was 11%; in assay [6], 1%. Further, the “%Inh” value in assay [7] stood at 0%; in assay [8], 6%; in the assay with S6K1, 0%; in the assay on SBK1, 0%.
With `O=C1NC(=O)C(c2ccccc2)=C1Nc1cccc(O)c1` [SB-390534], the “%Inh” value in assay [1] is 19%; in assay [2] it was 0%; in assay [3], 24%; in assay [4], 0%; in assay [5], 0%; in [6], 0%. The “%Inh” value in assay [7] turned out to be 14%; in assay [8] it was 7%; in the assay with S6K1 it was 11%; with SBK1, 27%.
